Measured values taken from PubChem BioAssay.
Calls of active or inactive are those of the source.

How the values were obtained:
[1] = binders of probe aFSTL3 on microarray, primary screen, stem cell growth factor project, biochemical, small-molecule microarray, fluorescence 635/667 (AID 1064); conditions: higher = more signal;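 note: measures binding of the biotinylated anti-FSTL3 antibody to printed compounds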
[2] = binders from COS7 lysate, DM2A8 probe, primary screen, torsin A project, cell lysate, small-molecule microarray, fluorescence 635/667 (AID 1065); conditions: higher = more signal, COS7 lysate expressing mutant human TOR1A
[3] = binders of probe aFGF2 on microarray, primary screen, stem cell growth factor project, biochemical, small-molecule microarray, fluorescence 635/667 (AID 1067); conditions: higher = more signal;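 note: measures binding of biotinylated aFGF2 protein to printed compounds on slides; z-score merges feature fluorescence and signal-to-noise across triplicate slides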
[4] = binders of probe aFGF10 on microarray, primary screen, stem cell growth factor project, biochemical, small-molecule microarray, fluorescence 635/667 (AID 1071); conditions: higher = more signal;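 note: score merges 667 nm spot intensity and signal to noise from triplicate slides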
[5] = biological target: Neurogenic locus notch homolog protein 2 (Homo sapiens) (UniProt Q04721); assay: Notch2 binders on small-molecule microarrays, primary screen, biochemical, small-molecule microarray, 635 nm fluorescence, stem cell growth factors (AID 1073); conditions: Notch2 binding, higher = more signal
Chain of Neurogenic locus notch homolog protein 2 (Homo sapiens) (Q04721 whole entry, looked up, canonical isoform): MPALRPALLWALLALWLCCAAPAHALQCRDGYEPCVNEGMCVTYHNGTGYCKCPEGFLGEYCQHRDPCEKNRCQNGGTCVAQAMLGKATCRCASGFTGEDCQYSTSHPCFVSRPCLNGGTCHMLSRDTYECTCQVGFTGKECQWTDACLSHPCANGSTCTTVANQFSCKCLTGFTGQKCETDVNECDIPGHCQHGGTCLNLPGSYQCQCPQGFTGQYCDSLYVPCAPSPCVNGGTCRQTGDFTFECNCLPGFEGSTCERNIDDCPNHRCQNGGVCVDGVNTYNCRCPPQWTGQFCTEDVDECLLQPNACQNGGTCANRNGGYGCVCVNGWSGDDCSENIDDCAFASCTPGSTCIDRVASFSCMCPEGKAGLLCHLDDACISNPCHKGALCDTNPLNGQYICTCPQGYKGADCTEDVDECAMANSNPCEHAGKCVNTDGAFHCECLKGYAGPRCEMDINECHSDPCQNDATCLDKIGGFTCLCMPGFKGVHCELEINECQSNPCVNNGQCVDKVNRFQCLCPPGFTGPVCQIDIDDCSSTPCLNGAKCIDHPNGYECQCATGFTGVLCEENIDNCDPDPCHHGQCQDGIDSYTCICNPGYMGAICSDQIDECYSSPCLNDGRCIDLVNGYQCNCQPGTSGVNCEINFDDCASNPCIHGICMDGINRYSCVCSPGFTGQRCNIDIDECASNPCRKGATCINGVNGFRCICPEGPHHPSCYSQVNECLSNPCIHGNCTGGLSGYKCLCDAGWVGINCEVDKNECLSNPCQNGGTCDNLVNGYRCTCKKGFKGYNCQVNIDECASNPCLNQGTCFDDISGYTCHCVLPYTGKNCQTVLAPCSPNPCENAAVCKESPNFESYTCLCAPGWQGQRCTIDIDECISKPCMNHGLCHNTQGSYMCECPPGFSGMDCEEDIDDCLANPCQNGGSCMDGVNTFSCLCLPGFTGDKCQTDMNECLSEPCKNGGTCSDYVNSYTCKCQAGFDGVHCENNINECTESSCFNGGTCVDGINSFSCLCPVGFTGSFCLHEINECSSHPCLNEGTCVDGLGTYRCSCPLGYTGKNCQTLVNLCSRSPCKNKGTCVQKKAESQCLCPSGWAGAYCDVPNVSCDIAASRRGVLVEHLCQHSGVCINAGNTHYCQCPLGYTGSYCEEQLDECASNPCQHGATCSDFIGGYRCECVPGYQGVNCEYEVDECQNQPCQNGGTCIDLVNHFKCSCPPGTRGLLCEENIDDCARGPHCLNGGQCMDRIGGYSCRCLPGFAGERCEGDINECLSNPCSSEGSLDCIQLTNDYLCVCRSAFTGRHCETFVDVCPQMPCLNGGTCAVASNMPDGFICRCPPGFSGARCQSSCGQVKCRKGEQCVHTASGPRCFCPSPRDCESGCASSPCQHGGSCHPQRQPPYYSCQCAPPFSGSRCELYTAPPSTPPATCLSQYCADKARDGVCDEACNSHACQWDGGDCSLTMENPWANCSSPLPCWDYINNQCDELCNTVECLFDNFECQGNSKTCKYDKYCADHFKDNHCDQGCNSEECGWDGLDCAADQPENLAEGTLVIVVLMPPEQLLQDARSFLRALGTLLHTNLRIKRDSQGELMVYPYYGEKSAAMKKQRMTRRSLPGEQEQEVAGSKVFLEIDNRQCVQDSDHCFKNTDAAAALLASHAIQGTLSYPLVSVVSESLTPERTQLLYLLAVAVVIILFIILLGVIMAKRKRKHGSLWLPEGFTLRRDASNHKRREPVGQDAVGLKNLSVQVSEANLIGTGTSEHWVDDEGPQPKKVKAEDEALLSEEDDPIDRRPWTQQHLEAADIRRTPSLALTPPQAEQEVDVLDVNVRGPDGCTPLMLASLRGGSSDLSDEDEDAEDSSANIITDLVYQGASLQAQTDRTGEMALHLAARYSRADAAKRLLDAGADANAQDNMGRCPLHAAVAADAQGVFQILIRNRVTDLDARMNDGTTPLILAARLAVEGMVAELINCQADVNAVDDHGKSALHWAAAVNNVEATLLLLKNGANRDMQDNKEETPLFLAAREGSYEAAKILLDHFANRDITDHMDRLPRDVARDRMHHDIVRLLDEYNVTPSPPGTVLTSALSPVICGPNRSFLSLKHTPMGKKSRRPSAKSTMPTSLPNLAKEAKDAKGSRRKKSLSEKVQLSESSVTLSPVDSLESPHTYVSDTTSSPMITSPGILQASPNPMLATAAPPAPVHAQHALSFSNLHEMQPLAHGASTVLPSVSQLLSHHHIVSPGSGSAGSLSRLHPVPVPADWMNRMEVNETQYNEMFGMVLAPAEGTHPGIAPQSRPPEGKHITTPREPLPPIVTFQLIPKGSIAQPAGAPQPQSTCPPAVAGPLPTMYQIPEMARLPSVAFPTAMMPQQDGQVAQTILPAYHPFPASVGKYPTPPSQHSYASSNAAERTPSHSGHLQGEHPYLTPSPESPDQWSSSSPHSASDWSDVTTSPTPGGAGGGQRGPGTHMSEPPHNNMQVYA

[6] = biological target: Pro-neuregulin-1, membrane-bound isoform (Homo sapiens) (UniProt Q02297); assay: NRG1 binders on small-molecule microarrays, primary screen, psychiatric disease protein project, biochemical, small-molecule microarray, fluorescence 635/667 (AID 1075); conditions: NRG1 binding, 635 nm fluorescence, higher = more signal;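 note: score combines 667 nm spot fluorescence with signal to noise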
Chain of Pro-neuregulin-1, membrane-bound isoform (Homo sapiens) (Q02297 whole entry, looked up, the tested form may be a part, canonical isoform): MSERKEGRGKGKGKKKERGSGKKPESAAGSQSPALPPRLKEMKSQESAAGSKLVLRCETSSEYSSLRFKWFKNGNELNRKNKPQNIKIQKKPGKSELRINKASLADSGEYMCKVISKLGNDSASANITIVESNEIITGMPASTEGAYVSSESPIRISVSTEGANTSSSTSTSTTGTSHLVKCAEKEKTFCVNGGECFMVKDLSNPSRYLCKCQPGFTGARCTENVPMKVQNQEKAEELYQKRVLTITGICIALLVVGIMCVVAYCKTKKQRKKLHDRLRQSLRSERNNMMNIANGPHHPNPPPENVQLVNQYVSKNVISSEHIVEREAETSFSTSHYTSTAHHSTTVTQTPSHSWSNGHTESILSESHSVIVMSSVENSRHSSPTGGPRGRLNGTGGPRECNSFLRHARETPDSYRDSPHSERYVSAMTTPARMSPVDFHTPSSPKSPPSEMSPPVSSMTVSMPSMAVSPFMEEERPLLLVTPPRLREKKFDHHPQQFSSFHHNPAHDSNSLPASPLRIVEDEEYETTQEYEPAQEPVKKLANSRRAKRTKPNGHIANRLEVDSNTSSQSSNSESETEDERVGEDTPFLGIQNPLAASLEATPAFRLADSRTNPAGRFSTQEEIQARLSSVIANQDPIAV

[7] = tested on: Neuregulin-1 EGF-like domain; assay: binders of neuregulin-1 EGF-like domain, primary screen, biochemical, small-molecule microarray, 635 nm fluorescence (AID 1081); conditions: small-molecule microarray binding, higher = more signal;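 note: binding of the protein to compounds printed on small-molecule microarray slides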
[8] = FRG1 promoter luciferase signal modulators, primary screen, FRG1 inhibition for FSHD, cell-based, C2C12 myotubes, firefly/Renilla luciferase, luminescence (AID 1084); conditions: higher = more signal, called active from +8 up or from −8 down
[9] = binders of probe aFST on microarray, primary screen, stem cell growth factor project, biochemical, small-molecule microarray, fluorescence 635/667 (AID 1086); conditions: higher = more signal;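 note: score merges 667 nm fluorescence with signal-to-noise of each printed compound spot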
[10] = binders of probe aHhip on microarray, primary screen, stem cell growth factor project, biochemical, small-molecule microarray, fluorescence 635/667 (AID 1087); conditions: higher = more signal;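 note: score merges spot fluorescence at 667nm with spot signal to noise ratio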
[11] = tested on: PRMT1 (protein arginine N-methyltransferase 1); assay: PRMT1 binders on small-molecule microarrays, primary screen, biochemical, small-molecule microarray, 635 nm fluorescence (AID 1088); conditions: small-molecule microarray binding, higher = more signal;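 note: binding of Prmt1 protein to compounds spotted on small-molecule microarray slides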
[12] = yeast growth modulation, basal conditions, primary screen, YJM789 clinical isolate, OD600, 24 h (AID 1089);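 note: growth of clinical yeast isolate S. cerevisiae YJM 789 seeded 1000 cells per well; test concentration not given here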; conditions: S. cerevisiae YJM789 growth, higher = more signal, called active from +8 up or from −8 down
[13] = fission yeast growth modulation, primary screen, strain 972, OD600, 24 h, no modulator (AID 1090);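 note: basal condition with compound alone and no growth modifier present; test concentration not given here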; conditions: S. pombe 972 growth, higher = more signal, called active from +8 up or from −8 down
[14] = S. cerevisiae growth modulation with rapamycin, primary screen, strain BY4716, OD600, 96 h (AID 1091); conditions: higher = more signal, called active from +8 up or from −8 down; note: test concentration not given here
[15] = biological target: Torsin-1A-interacting protein 2 (Homo sapiens) (UniProt Q8NFQ8); assay: LULL1 binders on small-molecule microarray, primary screen, cell lysate, human LULL1 lysate, 635/667 nm fluorescence (AID 1092); conditions: hLULL1 lysate binding, 635 nm fluorescence, higher = more signal;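 note: probe is lysate of COS7 cells overexpressing human LULL1; score merges per-feature 667 nm fluorescence with signal-to-noise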
Chain of Torsin-1A-interacting protein 2 (Homo sapiens) (Q8NFQ8 whole entry, looked up): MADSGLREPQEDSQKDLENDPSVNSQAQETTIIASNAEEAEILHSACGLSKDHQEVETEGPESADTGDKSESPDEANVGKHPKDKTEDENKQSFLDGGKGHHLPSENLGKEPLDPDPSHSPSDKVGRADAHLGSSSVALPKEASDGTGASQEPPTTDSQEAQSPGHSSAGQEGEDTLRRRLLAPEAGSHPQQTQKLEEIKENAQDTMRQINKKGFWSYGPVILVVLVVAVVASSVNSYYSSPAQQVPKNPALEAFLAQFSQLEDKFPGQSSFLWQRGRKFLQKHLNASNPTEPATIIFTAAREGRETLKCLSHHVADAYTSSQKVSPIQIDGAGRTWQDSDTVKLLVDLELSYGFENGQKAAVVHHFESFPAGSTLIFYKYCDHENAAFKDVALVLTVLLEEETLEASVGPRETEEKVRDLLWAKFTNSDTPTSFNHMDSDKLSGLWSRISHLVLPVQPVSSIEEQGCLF

[16] = E. coli growth modulation, two-sided OD650, primary screen, E. coli filamentation project, strain DRC41, 24 h (AID 1093); conditions: OD650, 24 h, higher = more signal, called active from +8 up or from −8 down;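 note: MC1000 strain lacking acrAB efflux and sulA so SOS filamentation is blocked; test concentration not given here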
[17] = small-molecule microarray binders of probe aLefty2, primary screen, biochemical, biotinylated probe, 635/667 nm fluorescence (AID 1094); conditions: higher = more signal;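 note: score merges spot fluorescence near 667 nm with spot signal-to-noise ratio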
[18] = tested on: Noggin (protein binding on small-molecule microarray); assay: Noggin binders on small-molecule microarray, primary screen, biochemical, 635/667 nm fluorescence (AID 1095); conditions: 635 nm fluorescence, higher = more signal;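 note: score merges 667 nm feature fluorescence with signal to noise over triplicate slides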
[19] = biological target: Neurogenic locus notch homolog protein 3 (Homo sapiens) (UniProt Q9UM47); assay: NOTCH3 binders on small-molecule microarray, primary screen, biochemical, 635/667 nm fluorescence (AID 1096); conditions: NOTCH3 binding, 635 nm fluorescence, higher = more signal
[20] = small-molecule microarray binders of probe aEGFR, primary screen, biochemical, biotinylated probe, 635/667 nm fluorescence (AID 1097); conditions: higher = more signal;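 note: probe is a biotinylated anti-EGFR antibody binding compounds printed on slides; score combines fluorescence near 667 nm and signal to noise of each spot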

SMILES	composite z-score [1]	composite z-score [2]	composite z-score [3]	composite z-score [4]	composite z-score [5]	composite z-score [6]	composite z-score [7]	z-score [8]	composite z-score [9]	composite z-score [10]	composite z-score [11]	z-score [12]	z-score [13]	z-score [14]	composite z-score [15]	z-score [16]	composite z-score [17]	composite z-score [18]	composite z-score [19]	composite z-score [20]
C#C[C@@H]1Oc2ccccc2S(=O)(=O)N2CCC[C@H]12	-0.311	0.143	-0.114	0.0728	0.133	-0.206	-0.113	-0.587 (inactive)	0.214	-0.0596	-1.07	-0.0284 (inactive)	0.809 (inactive)	-2.55 (inactive)	-0.875	-1.1 (inactive)	0.0886	0.18	-0.176	0.056
Cc1ccc(F)cc1S(=O)(=O)N[C@@H]1CCN(Cc2ccc(CC(C)C)cc2)C1	-0.433	0.172	-0.214	-0.613	-0.613	-0.0721	-0.197	-1.06 (inactive)	-0.493	-0.249	0.446	-25.8 (active)	-21.4 (active)	-4.49 (inactive)	1.59	-19.5 (active)	-0.192	-0.0204	-0.734	-0.17
C=C(COC)/C(=C/C[C@H](OC(=O)c1ccncc1)c1ccc(CO)o1)c1cc(C(=O)OC)ccc1OC	-0.393	0.649	0.0026	0.905	0.614	0.407	0.716	0.0676 (inactive)	0.404	-0.123	1.55	-0.787 (inactive)	0.132 (inactive)	-0.443 (inactive)	1.84	0.55 (inactive)	0.0421	0.834	1.12	-0.112
C=CCC(OC(C)=O)[C@@H]1[C@@H](N(Cc2cc3ccccc3o2)C(=O)Cc2ccc(F)cc2)c2cc(OCCCO)ccc2N1C(=O)Cc1ccc(OC)cc1 (stereo not given in full)	-0.115	0.102	-0.0409	0.351	-0.383	0.16	-0.707	-2.16 (inactive)	-0.0711	0.0373	-1.46	-1.54 (inactive)	-0.644 (inactive)	-0.624 (inactive)	-0.362	-0.824 (inactive)	-0.198	-0.0439	-1.37	-0.131
CC(C)CN1CCc2nc(-c3ccccc3)c3c(c2CC1)CO[C@@H](C)C3	0.0816	0.252	-0.0594	0.309	0.834	-0.117	0.132	-0.867 (inactive)	0.594	0.394	-0.36	0.175 (inactive)	-0.327 (inactive)	-0.378 (inactive)	-0.39	0.102 (inactive)	0.061	0.364	0.0668	0.0657
CC(C)(C)N1C(=O)[C@H]2[C@H]3[C@H](O)[C@H](O)CC(=NOCc4ccccc4)[C@@H]3CC[C@H]2C1=O	-0.0757	0.581	-0.0963	0.805	1.49	0.583	1.13	-1.4 (inactive)	0.503	-0.15	0.966	-1.86 (inactive)	-0.752 (inactive)	-0.715 (inactive)	1.16	-0.207 (inactive)	-0.0574	0.524	0.63	0.328
CCCNC(=O)OC[C@H]1O[C@H](CCON=C[C@@H](OC)[C@H](C)C=CCC(=O)OC)C=C[C@@H]1Oc1ccc(OC)cc1	-0.479	0.698	-0.136	-0.192	-0.0065	-0.23	0.614	1.16 (inactive)	-0.0617	-0.0672	1.17	-1.01 (inactive)	0.141 (inactive)	-0.0988 (inactive)	0.524	0.294 (inactive)	-0.0519	0.194	-0.31	-0.136
O=C1[C@H]2[C@H]3[C@H](O)[C@H](O)CC(=NOCc4ccccc4)[C@H]3CC[C@H]2C(=O)N1c1ccc(F)cc1F	-0.426	-0.0076	-0.0561	0.0471	-0.0497	0.757	0.106	0.131 (inactive)	-0.314	-0.214	-0.129	-1.3 (inactive)	-0.128 (inactive)	-0.982 (inactive)	-0.089	0.358 (inactive)	-0.373	-0.153	-0.367	-0.0936
C=CCN1C(=O)[C@]2(O[C@H](CCn3cc(CCO)nn3)[C@@H]([Si](C)(C)c3ccc(OC)cc3)[C@@H]2C)c2cc(N3CCOC3=O)ccc21	-0.0415	0.0421	-0.152	0.0622	-0.447	1.05	1.18	-3.36 (inactive)	-0.414	-0.261	1.19	-0.621 (inactive)	-0.111 (inactive)	-0.0506 (inactive)	2.79	-0.342 (inactive)	-0.271	0.432	0.231	-0.256
O=C1C[C@@H](O)[C@@H](O)[C@@H]2[C@@H]3C(=O)N(c4cccc(Oc5ccccc5)c4)C(=O)[C@@H]3CC[C@@H]12	-0.557	0.272	-0.0598	0.516	1.26	0.713	1.01	-0.211 (inactive)	0.0399	0.0659	0.766	-0.336 (inactive)	-0.444 (inactive)	-0.622 (inactive)	1.42	0.185 (inactive)	-0.177	0.468	1.09	0.126
NCCCCCNC(=O)[C@@H]1C[C@@H]2C(=O)N3CCC[C@H]3C(=O)N2[C@@H]1c1cccc(OCCO)c1	2.37	2.1	0.103	0.349	0.185	1.86	1.26	0.76 (inactive)	1.68	0.309	1.35	-0.486 (inactive)	-0.703 (inactive)	-0.652 (inactive)	1.41	-0.104 (inactive)	0.948	0.989	0.613	0.364
COC(=O)[C@H](C)NC(=O)CCC1CC(OC(=O)NCc2cccc3ccccc23)CC2(CCCC(COC(=O)NCC3CCCCC3)O2)O1 (stereo not given in full)	-0.641	0.585	-0.0775	0.406	1.34	1.06	1.16	0.619 (inactive)	0.715	0.21	1.55	-0.0166 (inactive)	0.633 (inactive)	-0.825 (inactive)	3.37	-0.639 (inactive)	-0.114	0.918	1.06	0.0278
C=C(/C(=C/C[C@H](OC(C)=O)c1ccc(OCCO)cc1)c1cnc2ccccc2c1)C(C)C	-0.195	0.214	-0.122	1.11	1.01	0.69	1	0.372 (inactive)	0.182	-0.333	1.44	-1.75 (inactive)	-2.26 (inactive)	-1.03 (inactive)	1.67	1.19 (inactive)	-0.062	1.58	1.1	-0.204
C[N+](C)(C)CCCCCCNC(=O)[C@@H]1C[C@@H]2C(=O)N3CCC[C@H]3C(=O)N2[C@@H]1c1cccc(OCCO)c1	-0.0041	0.669	-0.169	-0.239	-0.337	0.747	1.35	5.01 (inactive)	-0.128	-0.48	1.44	-1.6 (inactive)	-0.0376 (inactive)	-1.06 (inactive)	3.14	0.784 (inactive)	-0.0898	1.88	0.245	-0.0967
COC(=O)[C@H]1COC(c2ccc(OCCCO)cc2)=N1	0.971	-0.354	-0.0425	-0.576	0.115	-0.0556	0.207	0.97 (inactive)	0.179	-0.0618	-0.152	-0.488 (inactive)	-0.888 (inactive)	-0.606 (inactive)	3.59	0.332 (inactive)	0.267	-0.37	-0.607	-0.0947
CC(C)=C1C(=O)C(c2ccccc2)=C2CN3C(=O)N(CCc4ccccc4)C(=O)[C@]3(Cc3ccc(F)cc3)[C@H]21	0.565	-0.65	0.0547	-0.247	-1.09	1.3	0.134	-0.0896 (inactive)	0.841	0.0722	1.11	-0.129 (inactive)	-0.0353 (inactive)	0.135 (inactive)	2.04	-1.7 (inactive)	0.253	-1.25	-1.3	0.119
N#Cc1ccc(NN2C(C(O)c3cc(C(F)(F)F)cc(C(F)(F)F)c3)C=CC3C(=O)N(c4ccccc4)C(=O)C32)cc1 (stereo not given)	0.0678	0.517	0.116	0.668	1.27	1.97	1.22	0.474 (inactive)	0.785	0.357	1.34	0.628 (inactive)	0.817 (inactive)	4.19 (inactive)	3.45	-1.55 (inactive)	0.135	0.0695	1.05	0.0731
CCOC(=O)CCN1C(=O)[C@H]2[C@H]3[C@H](O)[C@H](O)CC(=NOCc4ccccc4)[C@@H]3CC[C@H]2C1=O	-0.572	0.227	-0.201	0.193	0.93	0.22	0.588	-0.48 (inactive)	0.0033	-0.0645	0.454	-0.14 (inactive)	0.116 (inactive)	-0.664 (inactive)	0.175	-0.961 (inactive)	-0.147	0.676	1	-0.0597
CCOC(=O)[C@H](CC(C)C)NC(=O)CCC1CC(OC(=O)NCCc2ccc(F)cc2)CC2(CCCC(COC(=O)NCc3ccccc3)O2)O1 (stereo not given in full)	-0.969	0.561	0.0131	1.02	0.769	1.13	1.28	2.94 (inactive)	0.223	0.0695	1.57	-0.341 (inactive)	-0.265 (inactive)	0.707 (inactive)	2.24	-0.206 (inactive)	-0.0778	1.46	0.828	0.0338
